From PubChem BioAssay AID588517 (NMMLSC, 2011)
In all, about 1,700 compounds went through this assay and about 65 (4%) were called active.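 The calls were made as follows: active = fluorescence ratio to DMSO above its plate's cutoff, the plate mean ratio plus 5 SD (cut at about 210% in these data); inactive = the rest.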 Only a sample is shown.

Assay: compound autofluorescence in empty-vector yeast, confirmation, artefact control for antifungal efflux pump inhibitor project, S. cerevisiae AD/pABC3, flow cytometry, Cherry Pick1 set (AID 588517);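 also: unstained yeast with no Nile Red so the signal is compound autofluorescence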
Details: at 10 µM, hits give high values
In the case of `COc1ccc(-c2sc3ccccc3c2-c2ccc(OCCN3CCOCC3)cc2)cc1`, the fluorescence ratio to DMSO was 108% (inactive).
In the case of `CCOc1ccc2nc(Cl)c(C3CC(c4ccccc4)=NN3C(=O)c3cccs3)cc2c1` (stereo unspecified), the fluorescence ratio to DMSO was 95.5% (inactive).
In the case of `COc1cccc(-c2sc3ccc(OC)cc3c2-c2ccc(OCCN3CCCCC3)cc2)c1`, the fluorescence ratio to DMSO was 103% (inactive).
In the case of `COc1ccc(C(=O)C2CCCN(Cc3cccn3-c3ccccn3)C2)c(C)c1` (stereo unspecified), the fluorescence ratio to DMSO was 109% (inactive).
In the case of `O=C(NCc1ccccc1)C(=O)NCC1OCCN1S(=O)(=O)c1ccc(Br)cc1` (stereo unspecified), the fluorescence ratio to DMSO was 90.8% (inactive).
For `C[n+]1ccc(/C=C/c2c[nH]c3ccccc23)cc1`, the fluorescence ratio to DMSO was 385% (active).
With `COc1ccc(S(=O)(=O)N2CCOC2CNC(=O)C(=O)NCc2ccc(F)cc2)cc1` (stereo unspecified) the fluorescence ratio to DMSO was 113% (inactive).
In the case of `CN1CCN(S(=O)(=O)c2ccc(NC(=S)NC(=O)C3CC3)cc2)CC1`, the fluorescence ratio to DMSO was 106% (inactive).
With `CCn1c(/C=C/c2ccc([N+](=O)[O-])o2)nc2ccccc2c1=O` the fluorescence ratio to DMSO was 431% (active).
For `C/C(N)=C(/C#N)C(=O)COC(=O)c1cc(-c2cccc(Br)c2)nc2ccccc12`, the fluorescence ratio to DMSO was 110% (inactive).
With `CCOC(=O)CNC(=O)CSc1nnnn1-c1cc(C)ccc1C` the fluorescence ratio to DMSO was 101% (inactive).
In the case of `CC(C)C(=O)N1CCC2(CC1)Oc1ccc(F)cc1C(=O)C21CC(c2ccccc2)=NO1` (stereo unspecified), the fluorescence ratio to DMSO was 97.8% (inactive).
For `NNC(=O)COc1ccc(C2SCCS2)cc1`, the fluorescence ratio to DMSO was 85.2% (inactive).
For `Cc1cc(C(=O)Nc2ccc(C)c(S(=O)(=O)N3CCOCC3)c2)c2ccccc2n1`, the fluorescence ratio to DMSO was 91.8% (inactive).
For `O=S(=O)(c1ccccc1)N1CCc2ccccc21`, the fluorescence ratio to DMSO was 163% (inactive).
With `Cc1nn(C)cc1C(=O)Nc1ccccc1Br` the fluorescence ratio to DMSO was 85.7% (inactive).
In the case of `Cc1nn(C)cc1N1C(=O)c2cccc3c(N)ccc(c23)C1=O`, the fluorescence ratio to DMSO was 111% (inactive).
In the case of `CCCCOc1ccc(C(=O)NCC(=O)OCC(=O)c2c(N)n(C)c(=O)n(C)c2=O)cc1`, the fluorescence ratio to DMSO was 97.6% (inactive).
For `COc1ccc2sc(-c3ccccc3OC)c(-c3ccc(OCCN4CCCC4)cc3)c2c1`, the fluorescence ratio to DMSO was 112% (inactive).
In the case of `O=C1NC(=O)C2C1C(c1ccc([N+](=O)[O-])cc1)=NN2Cc1ccccc1` (stereo unspecified), the fluorescence ratio to DMSO was 152% (inactive).
In the case of `COc1ccc(C(=O)NC(=S)Nc2ccc(N3CCCC3)cc2)cc1OC`, the fluorescence ratio to DMSO was 102% (inactive).
For `COc1ccccc1NC(=O)C1CCCN1S(=O)(=O)c1ccc(Cl)cc1` (stereo unspecified), the fluorescence ratio to DMSO was 108% (inactive).
With `COc1ccccc1CSc1ncc(-c2ccc([N+](=O)[O-])cc2)[nH]1` the fluorescence ratio to DMSO was 110% (inactive).
With `CCOc1ccccc1/C=c1\sc2nc(-c3ccco3)nn2c1=O` the fluorescence ratio to DMSO was 126% (inactive).
In the case of `O=C(CSc1nnc(-c2cccnc2)n1Cc1ccco1)c1ccc(Cl)c(Cl)c1`, the fluorescence ratio to DMSO was 104% (inactive).
With `COc1ccc(/C=C(\C#N)c2c[nH]c3ccccc23)cc1` the fluorescence ratio to DMSO was 106% (inactive).
For `CN=C(c1ccccc1)c1c(C)cccc1C`, the fluorescence ratio to DMSO was 103% (inactive).
With `CC[n+]1cc(C)ccc1/C=C/c1ccc(N(C)C)cc1` the fluorescence ratio to DMSO was 1680% (active).
With `CCCCN1C(=O)/C(=C/C=C2/C=Cc3ccccc3N2CC)SC1=S` the fluorescence ratio to DMSO was 68.5% (inactive).
With `CC12CCC(C(=O)N(c3cccc(Cl)c3)C1=O)C2(C)C` (stereo unspecified) the fluorescence ratio to DMSO was 102% (inactive).
With `O=C(CCCCCn1c(=O)[nH]c2ccccc2c1=O)NCCc1c[nH]c2ccccc12` the fluorescence ratio to DMSO was 110% (inactive).
With `CCNC(=O)c1c(O)c2cccc3c2n(c1=O)CC3` the fluorescence ratio to DMSO was 83.8% (inactive).
For `O=C(Cc1ccc(Br)cc1)N1CCN(c2ccccn2)CC1`, the fluorescence ratio to DMSO was 98.2% (inactive).
With `Cc1ccc2[nH]c3c(=O)n(CC(=O)NCCc4ccc(Cl)cc4)ncc3c2c1` the fluorescence ratio to DMSO was 107% (inactive).
For `COc1ccc(NC(=S)N2CCc3cc(OC)c(OC)cc3C2)cc1`, the fluorescence ratio to DMSO was 102% (inactive).
With `O=C(/C=C/c1c(Cl)cccc1Cl)NCc1ccccc1` the fluorescence ratio to DMSO was 98.2% (inactive).
In the case of `Cc1cc(/C=N/NC(=O)CC2(C)OCCO2)c(C)n1-c1ccc(Cl)c(Cl)c1`, the fluorescence ratio to DMSO was 102% (inactive).
For `CCCCCC(=O)Nc1ccc(C(=O)N/N=C/c2ccc([N+](=O)[O-])cc2)cc1`, the fluorescence ratio to DMSO was 103% (inactive).
For `CSCCC(NS(=O)(=O)c1ccc(C)cc1)C(=O)N1CCCC1` (stereo unspecified), the fluorescence ratio to DMSO was 90.1% (inactive).
In the case of `CCCc1nc(N2CCN(C)CC2)c2sc(=S)n(-c3ccccc3)c2n1`, the fluorescence ratio to DMSO was 99.3% (inactive).
With `CC1CCc2c(sc(NC(=O)c3ccc(Cn4cc(Br)cn4)o3)c2C(N)=O)C1` (stereo unspecified) the fluorescence ratio to DMSO was 100% (inactive).
In the case of `CN(C)S(=O)(=O)c1cc(C(=O)Nc2ccn(C)n2)c(Cl)cc1Cl`, the fluorescence ratio to DMSO was 93.7% (inactive).
With `COc1cccc(NC(=O)CN(C)C(=O)/C=C/c2cc(OC)ccc2OC)c1` the fluorescence ratio to DMSO was 91.9% (inactive).
With `Cc1c(CCOC(=O)CC23CC4CC(CC(C)(C4)C2)C3)sc[n+]1Cc1ccc([N+](=O)[O-])cc1` the fluorescence ratio to DMSO was 106% (inactive).
With `CCOc1ccc(C2/C(=C(/O)c3ccc4c(c3)CC(C)O4)C(=O)C(=O)N2CCCn2ccnc2)cc1` (stereo unspecified) the fluorescence ratio to DMSO was 107% (inactive).
In the case of `CCCc1nnc(SCC(=O)Nc2ccc(C(=O)OCC)cc2)o1`, the fluorescence ratio to DMSO was 116% (inactive).
In the case of `Cc1ccc(Cn2c(C)nc3c(c2=O)c2nc4ccccc4nc2n3Cc2ccco2)cc1`, the fluorescence ratio to DMSO was 105% (inactive).
For `Cc1ccc2c(c1)NC(=O)[C@@]1(C)[C@@H](c3ccccc3)[C@H]3COc4ccc(Cl)cc4[C@@H]3N1C2=O`, the fluorescence ratio to DMSO was 103% (inactive).
In the case of `C=CCC[C@@H](Cc1ccc(F)cc1)C(=O)OC[C@H](Cc1c[nH]c2ccccc12)NC(=O)[C@@H](CC=C)CC(=O)N(CCO)Cc1ccccc1`, the fluorescence ratio to DMSO was 92.1% (inactive).
With `Cc1oc2cc3oc(=O)ccc3cc2c1C` the fluorescence ratio to DMSO was 104% (inactive).
For `Cc1ccc(N=C2NC(=O)/C(=C/C=C/c3ccco3)S2)cc1C`, the fluorescence ratio to DMSO was 104% (inactive).
In the case of `Cc1csc(NC(=O)c2ccc(-c3ccc(Cl)cc3Cl)o2)n1`, the fluorescence ratio to DMSO was 96.6% (inactive).
With `CSCCC(NC(=O)COc1ccccc1)C(=O)OCCOc1ccc(Br)cc1` (stereo unspecified) the fluorescence ratio to DMSO was 93.4% (inactive).
For `CCOC(=O)c1c(NC(=S)NC(=O)c2ccco2)sc2c1CCCC2`, the fluorescence ratio to DMSO was 81.2% (inactive).
For `Cc1nc2c(C(=O)NCc3ccc4c(c3)OCO4)c[nH]n2c(=O)c1Cc1ccccc1F`, the fluorescence ratio to DMSO was 84.3% (inactive).
For `O=C(CN1C(=O)C2C3CCC(C3)C2C1=O)Oc1ccc2ccccc2c1` (stereo unspecified), the fluorescence ratio to DMSO was 107% (inactive).
In the case of `Cc1ccc(OCc2cc(C(=O)N(C)CCc3ccccc3)no2)cc1C`, the fluorescence ratio to DMSO was 106% (inactive).
With `Cc1ccc(Cn2nnc3c(=O)[nH]c(C4CCN(S(=O)(=O)/C=C/c5ccccc5)CC4)nc32)cc1` the fluorescence ratio to DMSO was 110% (inactive).
For `COc1ccc(C(=O)NC2CCCc3c2cnn3-c2cccc(C)c2C)c(OC)n1` (stereo unspecified), the fluorescence ratio to DMSO was 92.9% (inactive).
With `CCCCCCCCCCCCCCCC(=O)OC/C=C(C)/C=C/C=C(C)/C=C/C1=C(C)CCCC1(C)C` the fluorescence ratio to DMSO was 106% (inactive).
For `Cc1ccc(/C=C(\C#N)C(=O)Nc2cccc3ncccc23)o1`, the fluorescence ratio to DMSO was 98.6% (inactive).
In the case of `CCc1ccc(NC(=O)Cn2ncn3c(cc4ccccc43)c2=O)cc1`, the fluorescence ratio to DMSO was 105% (inactive).
In the case of `O=C(Cn1c(COc2ccccc2)nc2ccccc21)Nc1cc(Cl)c(Cl)cc1Cl`, the fluorescence ratio to DMSO was 93.4% (inactive).
For `O=C(Nc1ccc(NC(=O)c2cccs2)cc1)c1ccc2ccccc2c1`, the fluorescence ratio to DMSO was 109% (inactive).
With `Cc1cccc(NC(=O)COc2ccccc2C)n1` the fluorescence ratio to DMSO was 95% (inactive).
For `CCOc1ccc(/C=C2\SC(=S)N(NC(=O)c3ccncc3)C2=O)cc1OC`, the fluorescence ratio to DMSO was 100% (inactive).
In the case of `CC(/C=N/NC(=O)c1cc(-c2ccc3ccccc3c2)n[nH]1)=C\c1ccco1`, the fluorescence ratio to DMSO was 88.7% (inactive).
For `O=C(OCc1ccc(-c2ccccc2)cc1)c1cccc(O)c1`, the fluorescence ratio to DMSO was 116% (inactive).
In the case of `CC(/C=C/c1ccccc1)=N\NC(=O)C1CC1(C)c1ccccc1` (stereo unspecified), the fluorescence ratio to DMSO was 94.4% (inactive).
In the case of `COc1ccc(C(=O)NC2CC(C)(C)Cc3c2cnn3-c2ccccc2)c(OC)c1` (stereo unspecified), the fluorescence ratio to DMSO was 100% (inactive).
With `Cc1cc(C)cc(NC(=O)C(OC(=O)c2ccc(O)cc2)c2ccccc2)c1` (stereo unspecified) the fluorescence ratio to DMSO was 103% (inactive).
In the case of `O=C(Cc1ccccc1)NCC1OCCc2ccccc21` (stereo unspecified), the fluorescence ratio to DMSO was 109% (inactive).
With `COc1ccc2[nH]c3c(C)c4cc[n+](C)cc4c(C)c3c2c1` the fluorescence ratio to DMSO was 115% (inactive).
For `O=C(CNC(=O)c1ccc(-c2ccccc2)cc1)OCc1ccc(Cl)cc1`, the fluorescence ratio to DMSO was 110% (inactive).
With `CCNc1c(NS(=O)(=O)c2ccc(C3CCCCC3)cc2)c(=O)oc2ccccc12` the fluorescence ratio to DMSO was 94% (inactive).
For `COc1ccccc1/C=C/C=N/n1c(-c2ccc(Cl)cc2Cl)n[nH]c1=S`, the fluorescence ratio to DMSO was 101% (inactive).
